Results filed as inconclusive are left out. Active and inactive are the calls of the source. The call rests on the fitted dose curve; in most records, active means well fitted cell-killing curve with a large enough effect in the repeat runs; inconclusive means weak or mixed curves, or effect the other way; inactive means flat fitted curve, though single readings scatter.
Experiment: qHTS RealTime-Glo MT Cell Viability Assay in HEK293 cells - 0 hour (AID 1224880); further: top concentration of the series differs between compounds; nearly all actives have a fitted effect of over 45% in size
Conditions: RealTime-Glo luminescence; series mostly up to 76.8 µM
Text: U.S. Tox21 Program National Center for Advancing Translational Sciences [NCATS] NIH Chemical Genomics Center [NCGC] U.S. Environmental Protection Agency [EPA] National Institutes of Environmental Health Sciences [NIEHS] National Toxicology Program [NTP] U.S. Food and Drug Administration [FDA] Tox21 Assay Overview: Measure of cell viability is critical in the cell-base assay. Analysis of cell viability is necessary for the characterization of cell responses to cytotoxic drugs and environmental stress. A RealTime-Glo MT Cell Viability Assay to monitor cell viability in real time of continues cell culture during 40 hours of compound treatment was used to screen Tox21 10K library compounds in Hek293 cells. The RealTime-Glo MT Cell Viability Assay is a nonlytic, homogeneous, bioluminescent method to measure cell viability in real time using a simple, plate-based method. The assay involves adding NanoLuc luciferase and a cell-permeant prosubstrate to cells in culture. Viable cells reduce the proprietary prosubstrate to generate a substrate for NanoLuc luciferase. This substrate diffuses from cells into the surrounding culture medium, where it is rapidly used by the NanoLuc Enzyme to produce a luminescent signal. The signal correlates with the number of viable cells, making the assay well suited for cytotoxicity studies.
Tox21 Assay Protocol Summary: The mixture of Hek293 cell suspension and reagents were dispensed at 600cells/6 ul/well in 1536-well tissue culture treated black solid bottom plates using a Multidrop dispenser. After the assay plates were incubated at a 37 C/5% CO2 incubator for 5 hours, 23 nL of compounds dissolved in DMSO, positive and negative controls was transferred to the assay plate by a pintool work station. The plates were incubated at 37 C for 40 hours. The luminescence intensity were measured at 0h, 8h, 16h, 24h, 32h and 40h time points using ViewLux plate reader during compound treatment.

Compound | outcome
CCCCCCCCCCCC#N | inactive
CC(C)OC(=O)Nc1ccccc1 | inactive
CCCCCOC(=O)c1ccccc1C(=O)OCCCCC | inactive
Nc1c(Cl)c(Cl)nc(C(=O)O)c1Cl | inactive
O=[N+]([O-])c1ccc(Oc2ccc(Cl)cc2Cl)cc1 | inactive
OCCN(CCO)CCO | inactive
c1cc2c3c(cccc3c1)CC2 | inactive
CN=C=S | inactive
COP(N)(=O)SC (stereo not given) | inactive
CCOC(=O)c1ccccc1C(=O)OCC | inactive
COC(=O)NS(=O)(=O)c1ccc(N)cc1 | inactive
Nc1ccccc1C(=O)O | inactive
C=CCO | inactive
Cc1ccc(N)cc1N | inactive
O=C1CCCN1 | inactive
Oc1ccccc1Cl | inactive
O=[N+]([O-])c1ccc([As](=O)(O)O)cc1 | inactive
Clc1ccccc1Cl | inactive
O=Cc1cccc(Oc2ccccc2)c1 | inactive
CCNc1nc(NC(C)C)nc(SC)n1 | inactive

Compound | outcome
COC(=O)c1ccccc1C(=O)OC | inactive
CCCCCCCCCl | inactive
CC(C)NC(=O)N1CC(=O)N(c2cc(Cl)cc(Cl)c2)C1=O | inactive
CC(C)C1(C)N=C(c2nc3ccccc3cc2C(=O)O)NC1=O (stereo not given) | inactive
O=C(O)c1ccccn1 | inactive
CC(C)(C)OOC(C)(C)C | inactive
C=CC(N)=O | inactive
Cn1cc(-c2ccccc2)c(=O)c(-c2cccc(C(F)(F)F)c2)c1 | inactive
COCCl | inactive
CCCC1COC(Cn2cncn2)(c2ccc(Cl)cc2Cl)O1 (stereo not given) | inactive
CN(C)CCO | inactive
CN(C)N=O | inactive
c1ccc(-c2ccccc2)cc1 | inactive
BrCCBr | inactive
[N-]=[N+]=[N-] | inactive
[O-][Cl+2]([O-])O | inactive
Cc1ccccc1O | inactive
C=C(C)CCl | inactive
ClCCBr | inactive
CCCN(CCC)N=O | inactive

— PubChem BioAssay (Tox21)
